{"source": "paper PMC5540273", "about": "(PLoS ONE, 2017);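 further: kd values determined as follow-up on hits from a single-replicate KINOMEscan panel screen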", "key": {"[1]": {"test_system": "T1, PCTK1", "T1 construct": "gene CDK16"}, "[2]": {"test_system": "T2, PCTK2", "T2 construct": "gene CDK17"}, "[3]": {"test_system": "T3, PCTK3", "T3 construct": "gene CDK18"}, "[4]": {"test_system": "PDGFRA"}, "[5]": {"test_system": "PDPK1"}, "[6]": {"test_system": "PHKG2"}}, "data": [{"smiles": "COc1ccc(Nc2nccc(N3CCC(NC(=O)C(C)c4ccc(Cl)cc4)CC3)n2)cc1", "note": "(stereo not drawn) [GSK1379812]", "values": [{"measurement": "Kd", "setting": "[1]", "value": "> 10000", "unit": "nM"}]}, {"smiles": "O=C(Nc1n[nH]c2nc(-c3ccco3)c(Br)cc12)C1CCN(Cc2ccccc2)C1.O=C(O)[C@H](O)[C@@H](O)C(=O)O", "note": "(stereo not drawn) [SB-742034]", "values": [{"measurement": "Kd", "setting": "[1]", "value": 150, "unit": "nM"}, {"measurement": "Kd", "setting": "[2]", "value": 240, "unit": "nM"}]}, {"smiles": "CC(=O)c1c(C)c2cnc(Nc3ccn(C)n3)nc2n(C2CCCC2)c1=O", "values": [{"measurement": "Kd", "setting": "[3]", "value": "> 10000", "unit": "nM"}]}, {"smiles": "Cc1cnc(N)c(/C=C/c2cncc(C(=O)NCCc3ccc(Cl)cc3Cl)c2)c1.Cl", "note": "[GSK190937]", "values": [{"measurement": "Kd", "setting": "[4]", "value": 39, "unit": "nM"}]}, {"smiles": "Cn1cnc2c(N)ncnc21", "note": "[SKF-97623]", "values": [{"measurement": "Kd", "setting": "[4]", "value": "> 10000", "unit": "nM"}]}, {"smiles": "CC[C@@H]1CO[C@H](C(=O)Nc2ccccc2)CN1c1cc(-c2ccc3c(N)n[nH]c3c2)nc(NC)n1", "note": "[GSK2376236]", "values": [{"measurement": "Kd", "setting": "[5]", "value": 1.7, "unit": "nM"}]}, {"smiles": "CNc1nc(-c2ccc3c(N)n[nH]c3c2)cc(N2C[C@@H](C(=O)Nc3ccccc3)CC[C@H]2C)n1", "note": "[GSK2298859]", "values": [{"measurement": "Kd", "setting": "[5]", "value": 1.7, "unit": "nM"}]}, {"smiles": "Cc1nccc(-c2c(-c3ccc(F)cc3)ncn2CCCN2CCOCC2)n1.Cl", "note": "[SB-282975]", "values": [{"measurement": "Kd", "setting": "[6]", "value": "> 10000", "unit": "nM"}]}]}
